According to PubChem BioAssay (EPA / NIEHS):
Records with an inconclusive call do not appear. The source made the active and inactive calls. Rule for the calls: active = hit-call score of the fitted dose curve at least 0.9, where 1 is the maximum; inconclusive = response in the unintended direction; inactive = score below 0.9.

Key:
[1] = molecular target: human Tyrosine Protein Kinase Receptor Tie-2 (Tie2), TEK (gene 7010) (UniProt Q02763); experiment: NVS_ENZ_hTie2: NovaScreen (NVS) Enzymatic Assay for human Tyrosine Protein Kinase Receptor Tie-2 (Tie2) (AID 2283225)
human Tyrosine Protein Kinase Receptor Tie-2 (Tie2), TEK (gene 7010), sequence (Q02763 whole entry, looked up): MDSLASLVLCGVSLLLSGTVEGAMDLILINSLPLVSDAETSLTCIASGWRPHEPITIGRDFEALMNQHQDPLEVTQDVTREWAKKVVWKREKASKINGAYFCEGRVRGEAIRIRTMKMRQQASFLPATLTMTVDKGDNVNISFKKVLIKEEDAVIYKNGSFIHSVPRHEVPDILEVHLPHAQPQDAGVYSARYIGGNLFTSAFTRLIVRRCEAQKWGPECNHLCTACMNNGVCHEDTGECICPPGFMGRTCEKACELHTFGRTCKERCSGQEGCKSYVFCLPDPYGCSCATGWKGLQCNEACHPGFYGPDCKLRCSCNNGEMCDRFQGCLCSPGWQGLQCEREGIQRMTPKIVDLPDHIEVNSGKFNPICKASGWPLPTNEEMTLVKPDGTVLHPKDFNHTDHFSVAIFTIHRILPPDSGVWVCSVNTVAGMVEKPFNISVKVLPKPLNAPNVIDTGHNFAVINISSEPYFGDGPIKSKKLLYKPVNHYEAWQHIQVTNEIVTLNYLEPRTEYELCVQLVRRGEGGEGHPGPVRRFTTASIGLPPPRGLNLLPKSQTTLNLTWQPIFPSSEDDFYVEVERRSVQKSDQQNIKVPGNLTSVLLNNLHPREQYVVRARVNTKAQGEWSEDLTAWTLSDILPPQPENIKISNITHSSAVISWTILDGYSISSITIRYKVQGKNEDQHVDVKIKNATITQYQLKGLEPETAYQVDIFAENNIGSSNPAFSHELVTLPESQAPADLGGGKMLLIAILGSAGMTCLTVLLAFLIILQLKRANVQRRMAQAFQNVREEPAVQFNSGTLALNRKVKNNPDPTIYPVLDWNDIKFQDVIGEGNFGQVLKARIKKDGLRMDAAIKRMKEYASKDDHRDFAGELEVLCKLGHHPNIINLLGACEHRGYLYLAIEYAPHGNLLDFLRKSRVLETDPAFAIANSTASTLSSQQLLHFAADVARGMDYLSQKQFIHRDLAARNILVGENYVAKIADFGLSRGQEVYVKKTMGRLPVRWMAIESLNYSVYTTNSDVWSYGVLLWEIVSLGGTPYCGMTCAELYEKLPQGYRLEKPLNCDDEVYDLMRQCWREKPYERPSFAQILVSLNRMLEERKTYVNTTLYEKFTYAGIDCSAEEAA
Procedure, shortened: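 Substrate and product were separated by mobility shift and detected by fluorescence after a 1-hour reaction with recombinant Tie2. Chemicals passing a 25 uM single-point screen were titrated to a maximum of 50 uM. Results were normalized to DMSO baseline.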

[2] = tested on: rat Monoamine Oxidase, MAO-A, Peripheral (MAOAP), gene 29253; experiment: NVS_ENZ_rMAOAP: NovaScreen (NVS) Enzymatic Assay for rat Monoamine Oxidase, MAO-A, Peripheral (MAOAP) (AID 2283237)
Procedure, shortened: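 Scintillation counting tracked MAO-A activity in a cell-free rat liver mitochondrial membrane prep, read 1.17 hours after compound addition. Single-point duplicate testing at 25 uM preceded concentration-response follow-up; activity was fitted relative to DMSO.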

[3] = molecular target: human Protein Tyrosine Phosphatase Receptor Type C (PTPRC), PTPRC (gene 5788) (UniProt P08575); experiment: NVS_ENZ_hPTPRC: NovaScreen (NVS) Enzymatic Assay for human Protein Tyrosine Phosphatase Receptor Type C (PTPRC) (AID 2283212)
human Protein Tyrosine Phosphatase Receptor Type C (PTPRC), PTPRC (gene 5788), sequence (P08575 whole entry, looked up): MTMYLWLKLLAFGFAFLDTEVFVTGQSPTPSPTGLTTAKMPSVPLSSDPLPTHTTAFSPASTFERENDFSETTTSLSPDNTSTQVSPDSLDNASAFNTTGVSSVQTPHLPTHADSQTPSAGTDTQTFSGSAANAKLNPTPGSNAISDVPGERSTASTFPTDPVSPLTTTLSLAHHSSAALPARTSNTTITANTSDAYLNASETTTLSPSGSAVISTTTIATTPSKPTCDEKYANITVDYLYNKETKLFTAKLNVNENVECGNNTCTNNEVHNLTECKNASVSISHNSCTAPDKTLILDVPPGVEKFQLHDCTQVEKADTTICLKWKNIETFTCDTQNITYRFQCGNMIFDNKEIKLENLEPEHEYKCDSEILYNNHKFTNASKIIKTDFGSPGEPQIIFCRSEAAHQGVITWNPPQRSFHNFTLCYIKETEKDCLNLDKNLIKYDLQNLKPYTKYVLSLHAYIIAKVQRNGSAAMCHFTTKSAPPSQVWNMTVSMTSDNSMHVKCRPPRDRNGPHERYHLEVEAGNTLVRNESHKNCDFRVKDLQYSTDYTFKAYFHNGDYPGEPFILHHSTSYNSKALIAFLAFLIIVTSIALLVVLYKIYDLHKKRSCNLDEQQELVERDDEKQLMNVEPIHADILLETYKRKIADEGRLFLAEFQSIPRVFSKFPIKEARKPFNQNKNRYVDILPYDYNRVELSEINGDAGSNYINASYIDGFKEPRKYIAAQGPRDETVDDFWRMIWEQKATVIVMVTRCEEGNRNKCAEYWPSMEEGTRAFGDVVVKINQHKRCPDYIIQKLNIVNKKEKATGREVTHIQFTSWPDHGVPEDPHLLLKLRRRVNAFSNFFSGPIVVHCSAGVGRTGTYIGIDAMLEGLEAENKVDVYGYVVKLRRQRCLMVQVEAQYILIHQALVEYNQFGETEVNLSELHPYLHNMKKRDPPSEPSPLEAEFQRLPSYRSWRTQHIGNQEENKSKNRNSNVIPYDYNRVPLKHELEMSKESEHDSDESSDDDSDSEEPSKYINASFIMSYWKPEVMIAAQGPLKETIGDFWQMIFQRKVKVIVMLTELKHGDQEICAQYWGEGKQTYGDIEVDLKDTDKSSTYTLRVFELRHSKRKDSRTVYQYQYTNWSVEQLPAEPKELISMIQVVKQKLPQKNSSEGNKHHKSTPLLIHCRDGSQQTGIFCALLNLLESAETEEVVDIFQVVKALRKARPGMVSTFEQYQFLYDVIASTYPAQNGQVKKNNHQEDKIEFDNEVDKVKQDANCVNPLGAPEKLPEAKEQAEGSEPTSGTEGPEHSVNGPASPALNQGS
Procedure, shortened: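 Absorbance-based phosphatase activity of human PTPRC protein extracted from yeast was measured 1 h post-dosing. Compounds first tested at 25 uM in duplicate, then those passing threshold in singleton concentration series to 50 uM.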

[4] = molecular target: human Raf-1 Proto-Oncogene, serine/threonine Kinase (RAF1), RAF1 (gene 5894) (UniProt P04049); experiment: NVS_ENZ_hRAF1: NovaScreen (NVS) Enzymatic Assay for human Raf-1 Proto-Oncogene, serine/threonine Kinase (RAF1) (AID 2283216)
human Raf-1 Proto-Oncogene, serine/threonine Kinase (RAF1), RAF1 (gene 5894), sequence (P04049 whole entry, looked up): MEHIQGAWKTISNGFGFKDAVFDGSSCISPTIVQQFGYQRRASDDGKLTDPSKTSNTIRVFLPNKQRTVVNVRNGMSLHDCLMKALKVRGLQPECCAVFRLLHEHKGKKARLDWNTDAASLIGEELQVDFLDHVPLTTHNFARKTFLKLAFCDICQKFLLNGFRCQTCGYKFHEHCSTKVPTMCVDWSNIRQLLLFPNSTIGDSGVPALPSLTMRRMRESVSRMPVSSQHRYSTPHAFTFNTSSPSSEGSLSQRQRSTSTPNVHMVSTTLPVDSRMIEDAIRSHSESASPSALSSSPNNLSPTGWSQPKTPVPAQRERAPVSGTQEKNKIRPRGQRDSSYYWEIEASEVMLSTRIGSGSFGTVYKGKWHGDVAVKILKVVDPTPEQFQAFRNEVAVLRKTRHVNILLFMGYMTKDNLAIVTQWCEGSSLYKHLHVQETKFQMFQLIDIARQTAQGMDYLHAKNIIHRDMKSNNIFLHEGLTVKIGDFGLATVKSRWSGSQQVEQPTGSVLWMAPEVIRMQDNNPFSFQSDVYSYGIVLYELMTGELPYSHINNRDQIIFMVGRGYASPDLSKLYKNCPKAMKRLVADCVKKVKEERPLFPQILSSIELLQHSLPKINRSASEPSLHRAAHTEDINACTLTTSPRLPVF
Procedure, shortened: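 Single-point screening at 25 uM (duplicate), followed by singleton concentration-response to 50 uM maximum for chemicals exceeding threshold. Enzyme activity from fluorescent substrate-product mobility-shift separation after 1 h, relative to DMSO.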

[5] = molecular target: Voltage-dependent N-type calcium channel subunit alpha-1B (Rattus norvegicus) (UniProt Q02294); experiment: NVS_IC_rCaChN: NovaScreen (NVS) Ion Channel Assay for rat Calcium Channel, Type N (CaChN) (AID 2283317)
[6] = molecular target: human Protein Tyrosine Phosphatase Non-receptor Type 2 (PTPN2), PTPN2 (gene 5771) (UniProt P17706); experiment: NVS_ENZ_hPTPN2: NovaScreen (NVS) Enzymatic Assay for human Protein Tyrosine Phosphatase Non-receptor Type 2 (PTPN2) (AID 2283207)
Procedure, shortened: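 Activity measured as fluorescence after mobility-shift separation of substrate and product, 1 h after compound. Duplicate single-point 25 uM primary testing, concentration series for actives; inhibition scored as signal loss relative to DMSO baseline.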

[7] = molecular target: bovine Gamma-Aminobutyric Acid Type A Receptor BDZ, alpha 1 site (GABARa1), GABRA1 (gene 780973) (UniProt P08219); experiment: NVS_LGIC_bGABARa1: NovaScreen (NVS) Ligand-Gated Ion Channel Assay for bovine Gamma-Aminobutyric Acid Type A Receptor BDZ, alpha 1 site (GABARa1) (AID 2283321)
bovine Gamma-Aminobutyric Acid Type A Receptor BDZ, alpha 1 site (GABARa1), GABRA1 (gene 780973), sequence (P08219 whole entry, looked up): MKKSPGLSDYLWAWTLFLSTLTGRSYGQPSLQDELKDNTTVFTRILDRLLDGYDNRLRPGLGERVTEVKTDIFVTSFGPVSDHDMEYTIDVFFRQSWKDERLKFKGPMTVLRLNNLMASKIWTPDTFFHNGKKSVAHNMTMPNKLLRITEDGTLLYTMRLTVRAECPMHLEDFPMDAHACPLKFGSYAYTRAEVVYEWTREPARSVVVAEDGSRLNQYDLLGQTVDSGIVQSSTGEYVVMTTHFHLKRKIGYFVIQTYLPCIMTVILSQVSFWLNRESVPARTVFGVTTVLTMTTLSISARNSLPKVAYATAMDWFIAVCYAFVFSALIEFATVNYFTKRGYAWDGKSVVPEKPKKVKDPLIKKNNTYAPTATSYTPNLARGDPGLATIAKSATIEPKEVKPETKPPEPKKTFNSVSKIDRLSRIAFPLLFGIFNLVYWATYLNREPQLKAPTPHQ
Procedure, shortened: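 Bovine cortex membrane preparation, benzodiazepine site on GABA-A alpha1; specific radioligand displacement read after 0.75 h by filtration and scintillation. Screen at 25 uM, then singleton titrations up to 50 uM; DMSO baseline.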

[8] = molecular target: rat Corticotropin Releasing Factor Receptor (CRF), Crhr1 (gene 58959) (UniProt P35353); experiment: NVS_GPCR_rCRF: NovaScreen (NVS) G Protein-Coupled Receptor Assay for rat Corticotropin Releasing Factor Receptor (CRF) (AID 2283300)
Procedure, shortened: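 Single-concentration (25 uM, duplicate) radioligand binding on rat cortical membrane preparations, counted by scintillation after 2 h. Activity scored as signal loss relative to DMSO negative control.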

[9] = molecular target: human Phosphatase and Tensin Homolog (PTEN), PTEN (gene 5728) (UniProt P60484); experiment: NVS_ENZ_hPTEN: NovaScreen (NVS) Enzymatic Assay for human Phosphatase and Tensin Homolog (PTEN) (AID 2283203)
human Phosphatase and Tensin Homolog (PTEN), PTEN (gene 5728), sequence (P60484 whole entry, looked up): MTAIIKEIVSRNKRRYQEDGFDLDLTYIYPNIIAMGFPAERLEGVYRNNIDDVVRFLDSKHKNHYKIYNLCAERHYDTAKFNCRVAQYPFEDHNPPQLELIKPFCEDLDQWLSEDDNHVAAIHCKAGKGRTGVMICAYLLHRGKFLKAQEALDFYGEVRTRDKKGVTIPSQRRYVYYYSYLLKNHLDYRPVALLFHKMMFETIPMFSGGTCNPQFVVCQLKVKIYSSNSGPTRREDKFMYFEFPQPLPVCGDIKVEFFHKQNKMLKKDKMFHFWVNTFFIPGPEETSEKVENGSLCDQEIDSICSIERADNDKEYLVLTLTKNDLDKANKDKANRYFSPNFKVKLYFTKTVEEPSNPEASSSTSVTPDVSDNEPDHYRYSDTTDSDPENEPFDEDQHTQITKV
Procedure, shortened: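 Loss of fluorescent product signal after mobility-shift separation reports PTEN activity, recombinant human enzyme, 1 h after compound addition. Single 25 uM duplicate screen, then concentration-response on actives; DMSO baseline.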

[10] = tested on: rat Monoamine Oxidase, MAO-A, Central (MAOAC), gene 29253; experiment: NVS_ENZ_rMAOAC: NovaScreen (NVS) Enzymatic Assay for rat Monoamine Oxidase, MAO-A, Central (MAOAC) (AID 2283243);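 note: potency refers to inhibition seen as signal drop below DMSO baseline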
Procedure, shortened: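 Scintillation read-out of MAO-A activity in rat brain lysate, 1.5 h post-dosing. Primary single-concentration screen: 25 uM, duplicate; actives re-tested in concentration series. DMSO = negative control/baseline.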

[11] = molecular target: rat Oxytocin Receptor (OXT), Oxtr (gene 25342) (UniProt P70536); experiment: NVS_GPCR_rOXT: NovaScreen (NVS) G Protein-Coupled Receptor Assay for rat Oxytocin Receptor (OXT) (AID 2283330)
rat Oxytocin Receptor (OXT), Oxtr (gene 25342), sequence (P70536 whole entry, looked up): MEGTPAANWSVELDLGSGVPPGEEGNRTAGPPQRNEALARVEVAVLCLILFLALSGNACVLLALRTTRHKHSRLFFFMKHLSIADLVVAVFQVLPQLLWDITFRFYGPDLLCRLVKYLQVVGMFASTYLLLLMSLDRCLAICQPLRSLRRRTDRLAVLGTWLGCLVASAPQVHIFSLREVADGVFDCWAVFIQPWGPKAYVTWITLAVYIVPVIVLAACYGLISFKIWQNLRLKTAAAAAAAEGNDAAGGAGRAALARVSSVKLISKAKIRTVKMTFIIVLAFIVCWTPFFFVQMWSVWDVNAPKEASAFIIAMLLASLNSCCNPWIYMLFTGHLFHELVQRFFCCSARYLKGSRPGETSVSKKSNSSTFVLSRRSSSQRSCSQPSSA
Procedure, shortened: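 Binding to rat uterine membrane receptor was followed by scintillation counting of filter-trapped radioligand after 1 h. A 25 uM duplicate single-point screen preceded concentration series with a top of 50 uM. Signal loss was analysed relative to DMSO.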

[12] = molecular target: Norway rat Vesicular Monoamine Transporter (VMAT2), neurotransmitter transporter, Slc18a2 (gene 25549) (UniProt Q01827); experiment: NVS_TR_rVMAT2: NovaScreen (NVS) Transporter Assay for Norway rat Vesicular Monoamine Transporter (VMAT2), neurotransmitter transporter (AID 2283376);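 note: actives lower the bound radioligand signal below the DMSO level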
Norway rat Vesicular Monoamine Transporter (VMAT2), neurotransmitter transporter, Slc18a2 (gene 25549), sequence (Q01827 whole entry, looked up): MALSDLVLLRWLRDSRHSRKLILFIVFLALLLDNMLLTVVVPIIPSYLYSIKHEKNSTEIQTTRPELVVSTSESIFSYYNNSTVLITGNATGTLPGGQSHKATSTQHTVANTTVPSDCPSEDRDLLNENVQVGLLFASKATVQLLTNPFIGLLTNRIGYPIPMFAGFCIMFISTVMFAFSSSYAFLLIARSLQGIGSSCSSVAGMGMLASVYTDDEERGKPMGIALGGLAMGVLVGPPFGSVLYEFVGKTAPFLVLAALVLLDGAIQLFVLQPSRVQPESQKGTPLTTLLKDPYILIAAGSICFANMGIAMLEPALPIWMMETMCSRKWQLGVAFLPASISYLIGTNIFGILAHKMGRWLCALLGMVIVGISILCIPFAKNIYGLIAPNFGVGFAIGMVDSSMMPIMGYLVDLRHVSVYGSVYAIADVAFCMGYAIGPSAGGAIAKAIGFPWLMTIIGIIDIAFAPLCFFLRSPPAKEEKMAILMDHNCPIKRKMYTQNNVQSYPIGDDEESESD
Procedure, shortened: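 Using rat forebrain membranes, specific radioligand binding to VMAT2 was measured by filtration and scintillation counting after 1 hour. Chemicals screened at 25 uM in duplicate, actives retested in concentration series, DMSO baseline.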

[13] = molecular target: rat Acetylcholinesterase (AChE), Ache (gene 83817) (UniProt P37136); experiment: NVS_ENZ_rAChE: NovaScreen (NVS) Enzymatic Assay for rat Acetylcholinesterase (AChE) (AID 2283233)
Procedure, shortened: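 Compounds first screened at 25 uM in duplicate, then those passing threshold tested in concentration series up to 50 uM, against AChE from rat brain membranes. Enzyme activity read by absorbance at 0.33 h; inhibition scored versus DMSO.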

[14] = molecular target: rat Monoamine Oxidase, MAO-B, Central (MAOBC), Maob (gene 25750) (UniProt P19643); experiment: NVS_ENZ_rMAOBC: NovaScreen (NVS) Enzymatic Assay for rat Monoamine Oxidase, MAO-B, Central (MAOBC) (AID 2283238)
Procedure, shortened: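 Actives from a duplicate 25 uM screen went on to singleton concentration-response with a 50 uM maximum. Enzyme source was rat brain tissue MAO-B, assayed cell-free. Radiolabelled product was counted by scintillation 1.17 h post-dose, with signal loss relative to DMSO.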

[15] = molecular target: rat Gamma-Aminobutyric Acid Type A Receptor BDZ, alpha 6 site (GABARa6), Gabra6 (gene 29708) (UniProt P30191); experiment: NVS_LGIC_rGABARa6: NovaScreen (NVS) Ligand-Gated Ion Channel Assay for rat Gamma-Aminobutyric Acid Type A Receptor BDZ, alpha 6 site (GABARa6) (AID 2283339)
Procedure, shortened: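 Actives from a 25 uM duplicate screen were retested in concentration series (max 50 uM). Specific radioligand displacement from rat cerebellar membranes was counted by filter-based scintillation at 1 h; DMSO served as baseline.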

SMILES: CCCCOC(=O)CCCCC(=O)OCCCC
- outcome [1]: inactive

SMILES: O=NO
- AC50 [2]: 33.9 µM (active)

SMILES: C[C@@H]1C[C@H]2[C@@H]3CCC4=CC(=O)C=C[C@]4(C)[C@@]3(F)[C@@H](O)C[C@]2(C)[C@@]1(O)C(=O)COP(=O)(O)O
- AC50 [3]: 15.3 µM (active)
- outcome [4]: inactive
- outcome [5]: inactive

SMILES: Cc1c(C(=O)O)c(O)cc2c1C(=O)c1c(O)c([C@@H]3O[C@H](CO)[C@@H](O)[C@H](O)[C@H]3O)c(O)c(O)c1C2=O
- AC50 [3]: 11.7 µM (active)
- outcome [2]: inactive

SMILES: CCCCC(CC)COC(=O)CCCCC(=O)OCc1ccccc1 (centres undefined)
- outcome [1]: inactive

SMILES: COc1nc(C)nc(NC(=O)NS(=O)(=O)c2ccccc2OCCCl)n1
- outcome [6]: inactive
- outcome [7]: inactive

SMILES: Cc1oc(-c2ccccc2)nc1CCOc1cccc2c1ccn2CCC(=O)O
- AC50 [3]: 5.98 µM (active)
- outcome [8]: inactive
- outcome [5]: inactive

SMILES: OC[C@H]1O[C@@H]2O[C@H]3[C@H](O)[C@@H](O)[C@@H](O[C@H]4[C@H](O)[C@@H](O)[C@@H](O[C@H]5[C@H](O)[C@@H](O)[C@@H](O[C@H]6[C@H](O)[C@@H](O)[C@@H](O[C@H]7[C@H](O)[C@@H](O)[C@@H](O[C@H]1[C@H](O)[C@H]2O)O[C@@H]7CO)O[C@@H]6CO)O[C@@H]5CO)O[C@@H]4CO)O[C@@H]3CO
- outcome [6]: inactive

SMILES: Cc1ccc(N)c([N+](=O)[O-])c1
- AC50 [9]: 25 µM (active)
- AC50 [10]: 8.62 µM (active)

SMILES: CCC(O)=C1C(=O)CC(C(=O)O)CC1=O (centres undefined)
- outcome [1]: inactive
- outcome [8]: inactive

SMILES: CC(C)CCO
- outcome [3]: inactive

SMILES: OC12N=C(c3ccccc3)SC1Cc1cc(Cl)ccc12 (centres undefined)
- AC50 [3]: 21.3 µM (active)

SMILES: Nc1nc(N)c2nc(CNc3ccc(C(=O)N[C@@H](CCC(=O)O)C(=O)O)cc3)cnc2n1
- AC50 [3]: 14.5 µM (active)
- AC50 [2]: 38.7 µM (active)
- outcome [7]: inactive

SMILES: CCCC[C@H]1CN(CC2CCOCC2)C(=O)OC12CCN(C1(C)CCN(C(=O)c3c(C)ncnc3C)CC1)CC2
- outcome [3]: inactive

SMILES: COC(=O)c1c(Cl)nn(C)c1S(=O)(=O)NC(=O)Nc1nc(OC)cc(OC)n1
- outcome [4]: inactive

SMILES: CCCN(CCC)c1c([N+](=O)[O-])cc(C(F)(F)F)c(N)c1[N+](=O)[O-]
- outcome [1]: inactive
- outcome [2]: inactive
- outcome [11]: inactive

SMILES: CCCCc1nc2cccnc2n1Cc1ccc(-c2ccccc2-c2nnn[nH]2)cc1
- outcome [3]: inactive

SMILES: COc1ccc(/C=C/S(=O)(=O)NC(=O)c2ccc(C)cc2Cl)cc1
- outcome [4]: inactive
- outcome [1]: inactive

SMILES: C[C@]12C=CC(=O)C=C1CC[C@H]1[C@@H]3C[C@@H](O)[C@](O)(C(=O)CO)[C@@]3(C)C[C@H](O)[C@@]12F
- outcome [1]: inactive

SMILES: Nc1ccc(S(=O)(=O)Nc2nccs2)cc1
- outcome [9]: inactive
- outcome [12]: inactive

SMILES: CN[C@H]1CC[C@@H](c2ccc(Cl)c(Cl)c2)c2ccc(S(N)(=O)=O)cc21
- AC50 [13]: 25 µM (active)
- outcome [5]: inactive

SMILES: Nc1ccccc1N
- AC50 [3]: 7.6 µM (active)

SMILES: CCc1cc(SCc2sc(-c3ccc(C(F)(F)F)cc3)nc2CN2CCN(c3ccc(OC)cc3)CC2)ccc1OCC(=O)O
- AC50 [2]: 25 µM (active)

SMILES: CCCCCCCCCC
- outcome [9]: inactive
- outcome [10]: inactive
- outcome [5]: inactive
- outcome [11]: inactive

SMILES: CCCCCCOCCO
- outcome [3]: inactive

SMILES: Nc1nc2ncc(CNc3ccc(C(=O)N[C@@H](CCC(=O)O)C(=O)O)cc3)nc2c(=O)[nH]1
- AC50 [3]: 15.8 µM (active)

SMILES: CCCCCCC(=O)OCC
- outcome [3]: inactive

SMILES: Nc1ccc(Nc2ccccc2)cc1
- AC50 [3]: 19.1 µM (active)
- AC50 [14]: 10.4 µM (active)

SMILES: NCC1(Cc2noc(=O)[nH]2)CCCCC1
- outcome [5]: inactive
- outcome [11]: inactive

SMILES: Cc1cc(SC2=C(O)C[C@@](CCc3ccc(N)cc3)(C(C)C)OC2=O)c(C(C)(C)C)cc1CO
- AC50 [7]: 22.6 µM (active)

SMILES: CCn1nc(C)c2c1C(=O)NCC(c1ccc(O)cc1)=N2
- outcome [7]: inactive
- outcome [15]: inactive

SMILES: O=C(c1ccccc1)c1ccc(O)cc1O
- outcome [12]: inactive

SMILES: Nc1ccc(Oc2cccc(Oc3ccc(N)cc3)c2)cc1
- outcome [12]: inactive
